Results filed as inconclusive are left out. Active and inactive are the calls of the source. Rule for the calls, unless noted: active = hit-call score of the fitted dose curve at least 0.9, where 1 is the maximum; inactive = score below 0.9.

Assay [1] deals with Bile acid receptor (Homo sapiens) (UniProt Q96RI1). In words: ATG_FXR_TRANS: Attagene TRANS-FACTORIAL HepG2 Assay for Farnesoid X Receptor (FXR) (AID 2282979; active = hit-call score of the fitted dose curve at least 0.9, where 1 is the maximum;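 note: hits raise reporter mRNA above DMSO so AC50 marks FXR activation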). Particulars: HepG2 Attagene TRANS FXR-GAL4 reporter transcription. An outline of the steps: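 HepG2 cells were transiently transfected with GAL4-UAS reporters driven by chimeric NR-Gal4 proteins and dosed for 24 h. Reporter mRNA was quantified by RT-PCR, fluorescent labelling, HpaI digestion and capillary electrophoresis, with gain of signal scored versus DMSO.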
Bile acid receptor (Homo sapiens), sequence (Q96RI1 whole entry, looked up, the tested form may be a part): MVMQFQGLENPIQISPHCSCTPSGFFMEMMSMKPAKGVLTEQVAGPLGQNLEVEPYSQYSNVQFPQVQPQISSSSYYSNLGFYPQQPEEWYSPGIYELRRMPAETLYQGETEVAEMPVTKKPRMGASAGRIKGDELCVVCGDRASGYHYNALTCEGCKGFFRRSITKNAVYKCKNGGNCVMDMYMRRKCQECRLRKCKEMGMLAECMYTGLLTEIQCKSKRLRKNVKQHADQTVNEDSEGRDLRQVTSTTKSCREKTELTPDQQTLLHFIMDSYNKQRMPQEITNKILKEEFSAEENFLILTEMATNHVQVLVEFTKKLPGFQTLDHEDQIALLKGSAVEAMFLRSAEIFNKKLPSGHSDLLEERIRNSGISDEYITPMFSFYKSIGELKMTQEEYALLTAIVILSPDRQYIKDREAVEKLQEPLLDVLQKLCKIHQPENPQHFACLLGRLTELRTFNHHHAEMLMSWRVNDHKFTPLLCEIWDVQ

Assay [2] deals with Hepatocyte nuclear factor 4-alpha (Homo sapiens) (UniProt P41235). Nature of the assay: ATG_HNF4a_TRANS: Attagene TRANS-FACTORIAL HepG2 Assay for human Hepatocyte Nuclear Factor 4 alpha (HNF4a) (AID 2282982; active = hit-call score of the fitted dose curve at least 0.9, where 1 is the maximum). Particulars: HepG2 HNF4a transactivation reporter, mRNA readout. Put shortly:
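Transient MRTU transfection of HepG2, 24 h dosing. Readout: reporter mRNA via RT-PCR + capillary electrophoresis, fluorescence; activity fit upward relative to DMSO control.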

Assay [3] addresses Transcriptional activator Myb (Homo sapiens) (UniProt P10242). In words: ATG_Myb_CIS: Attagene CIS-FACTORIAL HepG2 Assay for human Myeloblastosis (Myb) Proto-Oncogene Transcription Factor (AID 2282986). The note with it: HepG2 Attagene CIS-FACTORIAL Myb reporter transcription; actives raise or lower the signal. An outline of the steps:
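In this HepG2 transient-transfection format, cis-regulated reporter mRNA is quantified 24 h post-dosing by RT-PCR with capillary electrophoresis, fitted bidirectionally to DMSO baseline.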

In assay [4] the target is Nuclear respiratory factor 1 (Homo sapiens) (UniProt Q16656). In words: ATG_NRF1_CIS: Attagene CIS-FACTORIAL HepG2 Assay for human Nuclear Respiratory Factor 1 (NRF1) Orphan Gene (AID 2282987). Particulars: HepG2 NRF1 cis-element reporter, Attagene multiplex; actives raise or lower the signal. An outline of the steps:
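Using DMSO as baseline, gain- or loss-of-signal was fitted for reporter mRNA levels in HepG2 cells transiently transfected with cis-regulated reporter units. Samples were taken 24 h after dosing and read by RT-PCR with capillary electrophoresis.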

A short description of assay [5]: ATG_NFI_CIS: Attagene CIS-FACTORIAL HepG2 Assay for human Nuclear Factor I (NFI) (AID 2282989). The note with it: HepG2 cis-regulatory reporter, NFI response element transcription; actives raise or lower the signal. An outline of the steps:
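Transient MRTU transfection of HepG2 → 24 h chemical dosing → total RNA, oligo(dT) RT → PCR, 6-FAM primer extension, HpaI cut → capillary electrophoresis. Endpoint fitted bidirectionally relative to DMSO.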

Assay [6] addresses Myc proto-oncogene protein (Homo sapiens) (UniProt P01106). Nature of the assay: ATG_Myc_CIS: Attagene CIS-FACTORIAL HepG2 Assay for human Myelocytomatosis (Myc) Proto-Oncogene Transcription Factor (AID 2282990). The note with it: HepG2, Attagene cis-reporter transcription factor activity; actives raise or lower the signal. An outline of the steps: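 Transiently transfected HepG2 cells bearing cis-promoter reporter units for endogenous transcription factors; 24 h exposure. Reporter mRNA measured by RT-PCR, 6-FAM primer extension, HpaI cut and capillary electrophoresis; bidirectional fit relative to DMSO.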

Assay [7] is described as follows: ATG_NF_kB_CIS: Attagene CIS-FACTORIAL HepG2 Assay for human Nuclear Factor Kappa B (NF-kB) (AID 2282991). Particulars: HepG2 Attagene cis-factorial NF-kB reporter mRNA; actives raise or lower the signal. An outline of the steps: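 Endpoint from a 52-component multiplexed HepG2 reporter panel: cis-regulated transcription units transiently transfected, 24 h dosing, reporter mRNA quantified by RT-PCR and capillary electrophoresis, scored as increase or decrease against DMSO.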

The nature of assay [8]: ATG_NRF2_ARE_CIS: Attagene CIS-FACTORIAL HepG2 Assay for human Nuclear Factor Erythroid 2 Related Factor 2 (NFR2) response to Antioxidant Response Elements (ARE) (AID 2282992).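 For AC50: reporter mRNA level measured by RT-PCR and capillary electrophoresis fluorescence.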 Particulars: HepG2 Attagene ARE/NRF2 reporter, transcription factor activity; actives raise or lower the signal. An outline of the steps:
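Fluorescence intensity of reporter-specific cDNA fragments, separated by capillary electrophoresis, reflects mRNA induction in transfected HepG2 cells at 24 h. Activity is fitted bidirectionally, DMSO serving as baseline.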

Assay [9] has as its target Cellular tumor antigen p53 (Homo sapiens) (UniProt P04637). Nature of the assay: ATG_p53_CIS: Attagene CIS-FACTORIAL HepG2 Assay for human p53 Transcription Factor (AID 2282994). Particulars: HepG2 p53 cis-element reporter, Attagene mRNA; actives raise or lower the signal. An outline of the steps: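 Transiently transfected HepG2 (multiple cis reporter transcription units); exposure 24 h; reporter RNA via RT-PCR, 6-FAM extension, 2 h HpaI digest at 37 C, CE detection; DMSO baseline.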

The nature of assay [10]: ATG_M_06_TRANS: Attagene TRANS-FACTORIAL HepG2 Assay for M06 Transcription Factor (Internal Marker) (AID 2282983; active = hit-call score of the fitted dose curve at least 0.9, where 1 is the maximum;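 note: reporter transcript level by RT-PCR then capillary electrophoresis fluorescence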). Particulars: HepG2 Attagene TRANS M06 internal marker reporter. An outline of the steps:
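mRNA levels of a reporter transcript, quantified as FAM fluorescence on capillary electrophoresis, served as readout. HepG2 cells expressing exogenous GAL4-chimera reporter constructs were exposed for 24 h. Gain of signal over DMSO was evaluated.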

Assay [11] in a line: ATG_M_32_TRANS: Attagene TRANS-FACTORIAL HepG2 Assay for M32 Transcription Factor (Internal Marker) (AID 2282984; active = hit-call score of the fitted dose curve at least 0.9, where 1 is the maximum;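 note: transcript level of a background control reporter unit measured by RT-PCR and capillary electrophoresis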). The note with it: HepG2 Attagene TRANS M32 internal marker reporter. Put shortly: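 Read-out: fluorescent reporter cDNA fragments resolved by capillary electrophoresis after RT-PCR of total RNA. Transfected HepG2 cells were exposed to chemical for 24 h. Activity scored in the positive direction relative to DMSO.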

Assay [12] in a line: ATG_Oct_MLP_CIS: Attagene CIS-FACTORIAL HepG2 Assay for human Octamer-Binding Transcription Factor (Oct) (AID 2282993). The note with it: HepG2 Attagene cis-factorial Oct reporter, mRNA; actives raise or lower the signal. An outline of the steps: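 Transient MRTU transfection of HepG2 → 24 h compound treatment → RNA isolation, reverse transcription, PCR → 6-FAM primer extension, HpaI digest → capillary electrophoresis. Activity fitted both directions against DMSO.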

Assay [13] has as its target Oxysterols receptor LXR-beta (Homo sapiens) (UniProt P55055). Nature of the assay: ATG_LXRb_TRANS: Attagene TRANS-FACTORIAL HepG2 Assay for human Liver X Receptor beta (LXRb) (AID 2282981; active = hit-call score of the fitted dose curve at least 0.9, where 1 is the maximum). The note with it: HepG2 Attagene TRANS GAL4-LXRb reporter, mRNA. Put shortly:
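Readout: fluorescent reporter mRNA fragments resolved by capillary electrophoresis after RT-PCR. System: transiently transfected human HepG2, exogenous LXRb-Gal4 chimera driving GAL4-UAS reporter, 24 h dosing. Activity fitted upward against DMSO baseline.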

Assay [14] deals with Nuclear receptor subfamily 4 group A member 2 (Homo sapiens) (UniProt P43354). In words: ATG_NURR1_TRANS: Attagene TRANS-FACTORIAL HepG2 Assay for human Nuclear Receptor Related Protein 1 (NURR1) (AID 2282985; active = hit-call score of the fitted dose curve at least 0.9, where 1 is the maximum). The note with it: HepG2 Attagene TRANS reporter, mRNA readout. An outline of the steps:
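Read-out: reporter mRNA induction by RT-PCR plus capillary electrophoresis with fluorescence detection, after 24 h dosing of transfected HepG2 cells. Exogenous NR-Gal4 chimera activity drives GAL4-UAS reporter; activity fitted upward versus DMSO.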

In assay [15] the target is Oxysterols receptor LXR-alpha (Homo sapiens) (UniProt Q13133). In words: ATG_LXRa_TRANS: Attagene TRANS-FACTORIAL HepG2 Assay for human Liver X Receptor alpha (LXRa) (AID 2282980; active = hit-call score of the fitted dose curve at least 0.9, where 1 is the maximum). Particulars: HepG2 Attagene TRANS reporter, LXRa transactivation. An outline of the steps:
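HepG2 cells transiently transfected with GAL4-UAS reporter units for chimeric NR-Gal4 proteins, exposed to chemicals for 24 h. Reporter mRNA quantified by RT-PCR and capillary electrophoresis; gain of signal fitted relative to DMSO.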

Oxysterols receptor LXR-alpha (Homo sapiens), sequence (Q13133 whole entry, looked up, the tested form may be a part): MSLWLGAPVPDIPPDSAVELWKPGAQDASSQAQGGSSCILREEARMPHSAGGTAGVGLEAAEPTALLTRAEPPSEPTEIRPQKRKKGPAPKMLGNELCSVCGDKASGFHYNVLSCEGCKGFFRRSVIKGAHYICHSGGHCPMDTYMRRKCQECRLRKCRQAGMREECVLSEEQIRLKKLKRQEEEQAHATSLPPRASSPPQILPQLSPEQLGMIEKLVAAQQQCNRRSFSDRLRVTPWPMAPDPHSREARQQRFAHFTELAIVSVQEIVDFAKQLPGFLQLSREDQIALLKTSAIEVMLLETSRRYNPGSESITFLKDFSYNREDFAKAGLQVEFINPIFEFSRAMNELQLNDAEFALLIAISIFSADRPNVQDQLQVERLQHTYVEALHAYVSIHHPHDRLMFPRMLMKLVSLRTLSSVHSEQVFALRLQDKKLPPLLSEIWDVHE
Transcriptional activator Myb (Homo sapiens), sequence (P10242 whole entry, looked up): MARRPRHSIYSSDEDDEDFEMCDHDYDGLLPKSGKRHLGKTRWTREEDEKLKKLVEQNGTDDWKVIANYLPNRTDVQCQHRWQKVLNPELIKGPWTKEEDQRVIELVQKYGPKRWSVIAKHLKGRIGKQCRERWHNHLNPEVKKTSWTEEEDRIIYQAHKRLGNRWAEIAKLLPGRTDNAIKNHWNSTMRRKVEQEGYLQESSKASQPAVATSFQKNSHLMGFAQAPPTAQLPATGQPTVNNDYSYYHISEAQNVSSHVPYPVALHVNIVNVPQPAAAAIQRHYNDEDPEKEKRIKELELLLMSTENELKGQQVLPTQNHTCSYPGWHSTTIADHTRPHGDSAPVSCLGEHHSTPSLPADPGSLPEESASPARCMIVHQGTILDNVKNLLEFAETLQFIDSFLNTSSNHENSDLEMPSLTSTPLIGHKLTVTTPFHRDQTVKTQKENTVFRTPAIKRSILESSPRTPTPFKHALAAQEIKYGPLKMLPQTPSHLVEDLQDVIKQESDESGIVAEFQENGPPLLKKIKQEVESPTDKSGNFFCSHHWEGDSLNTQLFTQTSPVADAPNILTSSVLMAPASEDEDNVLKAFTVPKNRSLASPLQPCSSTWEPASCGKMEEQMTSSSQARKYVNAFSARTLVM
Hepatocyte nuclear factor 4-alpha (Homo sapiens), sequence (P41235 whole entry, looked up): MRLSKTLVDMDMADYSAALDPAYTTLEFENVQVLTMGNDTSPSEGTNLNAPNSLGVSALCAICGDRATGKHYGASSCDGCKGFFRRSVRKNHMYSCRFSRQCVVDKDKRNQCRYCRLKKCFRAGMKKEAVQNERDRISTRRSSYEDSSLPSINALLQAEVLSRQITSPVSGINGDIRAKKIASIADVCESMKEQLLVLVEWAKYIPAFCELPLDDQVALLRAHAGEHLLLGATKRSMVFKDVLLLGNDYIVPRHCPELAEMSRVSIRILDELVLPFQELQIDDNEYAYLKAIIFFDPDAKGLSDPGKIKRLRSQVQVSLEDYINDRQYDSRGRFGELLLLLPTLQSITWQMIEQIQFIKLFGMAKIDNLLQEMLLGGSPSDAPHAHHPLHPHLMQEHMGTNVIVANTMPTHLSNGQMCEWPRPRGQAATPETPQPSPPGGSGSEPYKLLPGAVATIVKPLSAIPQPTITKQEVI
Myc proto-oncogene protein (Homo sapiens), sequence (P01106 whole entry, looked up): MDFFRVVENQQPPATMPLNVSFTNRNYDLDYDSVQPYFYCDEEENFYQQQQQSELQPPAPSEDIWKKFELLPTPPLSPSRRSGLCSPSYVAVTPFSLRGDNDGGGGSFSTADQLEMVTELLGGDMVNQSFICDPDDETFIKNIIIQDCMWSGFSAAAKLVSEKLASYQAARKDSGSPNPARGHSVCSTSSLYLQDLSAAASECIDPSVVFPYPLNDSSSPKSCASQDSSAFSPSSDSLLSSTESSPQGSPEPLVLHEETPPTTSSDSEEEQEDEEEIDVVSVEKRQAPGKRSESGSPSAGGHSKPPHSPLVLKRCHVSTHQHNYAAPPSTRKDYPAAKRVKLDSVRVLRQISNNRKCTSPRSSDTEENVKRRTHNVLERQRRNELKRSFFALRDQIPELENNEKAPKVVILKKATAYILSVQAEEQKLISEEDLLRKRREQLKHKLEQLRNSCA
Cellular tumor antigen p53 (Homo sapiens), sequence (P04637 whole entry, looked up): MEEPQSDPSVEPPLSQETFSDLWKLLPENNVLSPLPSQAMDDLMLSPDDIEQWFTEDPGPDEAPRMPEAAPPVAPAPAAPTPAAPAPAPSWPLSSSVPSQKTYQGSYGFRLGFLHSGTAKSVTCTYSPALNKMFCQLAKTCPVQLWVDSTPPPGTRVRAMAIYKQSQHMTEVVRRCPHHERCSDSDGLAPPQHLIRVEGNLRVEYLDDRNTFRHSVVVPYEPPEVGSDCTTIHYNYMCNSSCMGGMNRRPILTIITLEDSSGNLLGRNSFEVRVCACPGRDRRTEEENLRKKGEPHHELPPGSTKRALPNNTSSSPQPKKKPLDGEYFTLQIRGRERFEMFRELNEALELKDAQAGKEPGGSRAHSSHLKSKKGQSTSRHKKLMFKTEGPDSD
Nuclear receptor subfamily 4 group A member 2 (Homo sapiens), sequence (P43354 whole entry, looked up, the tested form may be a part): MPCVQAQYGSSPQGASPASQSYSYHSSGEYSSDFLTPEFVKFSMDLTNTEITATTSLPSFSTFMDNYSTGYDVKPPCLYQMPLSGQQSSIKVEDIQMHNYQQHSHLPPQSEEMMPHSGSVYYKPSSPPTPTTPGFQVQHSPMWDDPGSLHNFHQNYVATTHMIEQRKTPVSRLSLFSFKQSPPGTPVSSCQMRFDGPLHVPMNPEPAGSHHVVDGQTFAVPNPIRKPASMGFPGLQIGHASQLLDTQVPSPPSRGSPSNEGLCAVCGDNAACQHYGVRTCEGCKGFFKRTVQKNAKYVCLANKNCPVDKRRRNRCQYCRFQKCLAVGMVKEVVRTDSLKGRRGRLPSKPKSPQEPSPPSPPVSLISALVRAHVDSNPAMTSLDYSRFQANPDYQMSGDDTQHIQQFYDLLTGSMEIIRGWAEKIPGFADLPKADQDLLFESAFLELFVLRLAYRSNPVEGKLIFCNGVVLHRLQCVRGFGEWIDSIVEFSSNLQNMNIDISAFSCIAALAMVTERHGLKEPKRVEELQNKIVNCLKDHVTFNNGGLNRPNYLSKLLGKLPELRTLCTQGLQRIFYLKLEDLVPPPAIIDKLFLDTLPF
Oxysterols receptor LXR-beta (Homo sapiens), sequence (P55055 whole entry, looked up, the tested form may be a part): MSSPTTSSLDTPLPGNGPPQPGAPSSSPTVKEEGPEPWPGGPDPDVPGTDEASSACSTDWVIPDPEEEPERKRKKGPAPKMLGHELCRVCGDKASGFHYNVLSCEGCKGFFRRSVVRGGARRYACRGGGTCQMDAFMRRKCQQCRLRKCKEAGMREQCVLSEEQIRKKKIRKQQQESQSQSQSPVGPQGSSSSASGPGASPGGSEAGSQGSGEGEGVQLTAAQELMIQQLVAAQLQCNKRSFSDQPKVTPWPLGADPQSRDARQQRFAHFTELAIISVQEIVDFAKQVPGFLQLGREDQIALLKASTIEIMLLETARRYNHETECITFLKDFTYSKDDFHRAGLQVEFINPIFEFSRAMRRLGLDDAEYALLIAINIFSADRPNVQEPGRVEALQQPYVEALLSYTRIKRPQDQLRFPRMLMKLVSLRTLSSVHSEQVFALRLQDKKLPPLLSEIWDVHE
Nuclear respiratory factor 1 (Homo sapiens), sequence (Q16656 whole entry, looked up): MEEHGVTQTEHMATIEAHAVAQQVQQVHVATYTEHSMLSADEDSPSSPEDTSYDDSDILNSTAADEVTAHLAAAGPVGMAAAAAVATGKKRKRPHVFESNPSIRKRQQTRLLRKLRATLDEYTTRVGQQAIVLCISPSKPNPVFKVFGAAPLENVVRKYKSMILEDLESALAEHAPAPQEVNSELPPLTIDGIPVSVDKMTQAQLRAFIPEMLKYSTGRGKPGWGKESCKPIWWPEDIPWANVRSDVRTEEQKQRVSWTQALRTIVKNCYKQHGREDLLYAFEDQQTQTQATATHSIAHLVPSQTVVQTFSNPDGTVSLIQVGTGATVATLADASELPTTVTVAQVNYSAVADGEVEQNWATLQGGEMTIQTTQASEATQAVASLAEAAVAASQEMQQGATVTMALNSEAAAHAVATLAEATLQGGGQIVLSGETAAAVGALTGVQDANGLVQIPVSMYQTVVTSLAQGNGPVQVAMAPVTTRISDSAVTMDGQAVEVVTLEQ

For `O=Nc1ccc(Nc2ccccc2)cc1`, the call in assay [1], in assay [2], in assay [3] and in [6] was inactive. Further, the AC50 in assay [4] was 56.3 µM (active); in assay [5] it was 56.4 µM (active); in assay [7] it was 12.1 µM (active); in assay [8], 7.16 µM (active); in assay [9] it was 54.3 µM (active).

As for `C=CC(C)(C)O`, the molecule was classed as inactive in assay [1], in assay [2], in assay [10], in assay [11], in assay [3] and in assay [4]. In addition, the outcome in [5], in [6], in assay [7], in assay [8], in assay [12] and in assay [9] was inactive.

`Cc1ccc(C=O)cc1`: the molecule was called inactive in assay [1], in [13], in assay [14], in assay [3], in assay [4] and in [5]. Moreover, the outcome in assay [6], in assay [7], in [8] and in assay [12] was inactive.

Turning to `CCN(CC)c1ccc2c(-c3ccccc3C(=O)O)c3ccc(=[N+](CC)CC)cc-3oc2c1`, the outcome in assay [1], in assay [11], in assay [3], in assay [4], in assay [5] and in assay [6] was inactive. In addition, the molecule was called inactive in [12] and in assay [9]. Also, the AC50 in assay [8] was 36.7 µM (active).

With `CC(C)C(C)(C)C(C)(C)C(C)(C)S`, the call in [15], in assay [13], in [2], in assay [10], in assay [3] and in assay [4] was inactive. Moreover, the molecule was called inactive in assay [5], in assay [6], in assay [7], in [8], in assay [12] and in [9].

As for `O=c1[nH]nnc2ccccc12`, the molecule was classed as inactive in [1], in assay [2], in assay [14], in [3], in assay [4] and in assay [5]. In addition, the outcome in assay [6], in assay [7], in assay [8], in assay [12] and in assay [9] was inactive.

`COc1ccc(OC)c(OC)c1`: the result in assay [1], in assay [13], in assay [2], in assay [10], in assay [11] and in assay [3] was inactive. For the same molecule, the result in [4], in [5], in [6], in assay [8] and in assay [12] was inactive.

For `Cc1ccc(C(=O)O)o1`, the molecule was called inactive in [15], in [13], in assay [2], in assay [10], in assay [11] and in assay [14]. Further, the molecule was classed as inactive in [3], in assay [4], in assay [5], in assay [6], in assay [7] and in assay [12].

`CCOC(=O)c1ccccc1OC`: the molecule was called inactive in assay [15], in assay [13], in assay [10], in [11], in assay [3] and in [4]. Also, the result in assay [5], in assay [6], in assay [7], in [8] and in [12] was inactive.

With `CC(CN1c2ccccc2Sc2ccccc21)N(C)C` (stereo not given), the call in [15], in [13], in assay [2], in assay [14], in assay [3] and in assay [4] was inactive. For the same molecule, the outcome in [5], in [6], in [7] and in assay [8] was inactive. The figures for the AC50 in [12] and in [9] were 38.8 µM (active) and 30.5 µM (active), respectively.

Turning to `C[C@H]1C[C@H]2[C@@H]3CCC4=CC(=O)C=C[C@]4(C)[C@@]3(F)[C@@H](O)C[C@]2(C)[C@@]1(O)C(=O)COP(=O)(O)O`, the molecule was called inactive in [15], in assay [13], in assay [2], in assay [11], in [4] and in [5]. For the same molecule, the result in assay [6], in [7], in [12] and in assay [9] was inactive. Also, the AC50 in assay [8] was 15.6 µM (active).
